105 compounds from ChEMBL document CHEMBL4513216, “Probing the Open Global Health Chemical Diversity Library for Multistage-Active Starting Points for Next-Generation Antimalarials” (ACS Infect Dis, 2020) can be followed below.

The structures appear in SMILES notation. In all, about 69,000 compounds went through this assay and about 8,600 (12%) showed an effect of 50% or more. The full list was thinned out, with strong results kept by preference.

This assay deals with Plasmodium berghei. The assay can be described thus: Screen against P. berghei liver stage (PbLuc), transformed with Luciferase, at 10uM. The assay is classed as functional, HepG2. The conditions noted are these: tested at 10 uM.
Turning to `Cc1ccc([C@]2(O)CC[C@H]3CN(Cc4ccccc4F)C[C@H]32)nc1`, the INHIBITION was determined as -18.2%.

Take `Cc1cc(S(=O)(=O)NCC(O)c2sccc2C)ccc1F` (stereo not given): the INHIBITION is recorded as 13.9%. Take `COc1cccc(Oc2nc(C)c(C(=O)O)s2)c1OC`: the INHIBITION came out at 45.5%. Regarding `CN(Cc1cccs1)C1CCC[C@@H]2CN(C(N)=O)C[C@H]12` (stereo not given in full), the INHIBITION is on record as 39.3%. As to `Cc1ccc(N2CCC3(CCCN3Cc3ccn(C)n3)CC2)nn1`, the INHIBITION worked out at 53.9%. In the case of `C=C(C)CN(CC)C(=O)Nc1ccccc1CN(C)C(C)=O`, the INHIBITION amounted to 28.7%. `Cc1ccc(C(=O)N2CCC[C@@H]2Cn2nnc3c(O)nc(C)nc32)cc1`: the INHIBITION is 23.4%. Regarding `N#Cc1c(F)cccc1Nc1cnn(CC(N)=O)c1`, the INHIBITION is 65.4%. The figure for `CC(C)(C)n1cc(C(=O)N2CCN(Cc3ccco3)CC2)cn1` is 6.15%; for `COc1ccccc1-c1ccc(C(=O)N2C[C@@H]3CC[C@H]2CN(C)C3)cc1` it is 58.3%. For the compound `O=C1CNc2ncnc(Nc3cnn(Cc4ccc(F)cc4)c3)c2N1`, the INHIBITION was 65.8%. The figure for `CC(C)N1CCC(Cc2cc(-c3cccc(C(=O)O)c3)ncn2)CC1` is 23.4%; for `C[C@@H]1CN(C2CCN(c3ccccc3F)CC2)CC[C@]1(C)O` it is 7.31%; for `CCN(Cc1ccc2c(c1)OCO2)C(=O)c1cccnc1O` it is -35.5%.

With `COc1ccc(CNCC(C)Oc2ccccn2)cc1Br` (stereo not given), the INHIBITION is recorded as -33.2%. Take `O=C(NC[C@H]1OC[C@@H]2CCN(Cc3ccco3)C[C@@H]21)c1ccsc1`: the INHIBITION was 23.5%. The value for `Cc1cc(Br)c2c(c1)C1(CC(=O)Nc3c1cnn3C(C)C)C(=O)N2` (stereo not given) was -34.8%. The figure for `CC(=O)N1N=C(c2cccs2)OC1C(=O)Nc1ccc(C)cc1` (stereo not given) is -25.1%; for `CCCC1c2cccn2CCN1S(=O)(=O)N1CCOCC1` (stereo not given) it is 1.65%. The figure for `CC(NCc1cccn1C)c1noc(-c2ccc(Cl)cc2)n1` (stereo not given) is -1.15%; for `Cc1ccc(NC2(C(=O)NCCCc3c(C)n[nH]c3C)CCCC2)cc1` it is -40.9%. For the compound `O=C1CC(c2ccc3c(c2)OCO3)c2snc(C(=O)O)c2N1` (stereo not given), the INHIBITION is reported as 15.1%. The value for `COC[C@H]1CNC(=O)[C@@H]2CCN(Cc3ccc(F)cc3)CC[C@H]12` was 34.4%; that for `COCc1nc(C(=O)N2CCCC2c2cc(C)on2)cs1` (stereo not given) was 0.914%. As to `O=C(c1cc(-c2cccnc2)[nH]n1)N1CCCC(Cc2ccccn2)C1` (stereo not given), the INHIBITION is on record as -12.76%. The figure for `CNC(=O)C1Cn2ccnc2C2(CCN(Cc3c(C)noc3C)CC2)O1` (stereo not given) is 3.11%; for `Cc1nc(C2CCCN(C(=O)c3cccc(S(C)(=O)=O)c3)C2)no1` (stereo not given) it is 51.3%; for `Cc1ncc(C(=O)N2CC[C@@]3(O)CCN(C(=O)N(C)C)C[C@H]3C2)cn1` it is 37.8%. The figure for `O=C1NCC2CN(Cc3ccccc3OCc3ccccn3)CCN12` (stereo not given) is 50.3%; for `CCc1cn[nH]c1C1CCN(c2cc(C)c3ccc(OC)cc3n2)CC1` it is 71.1%.

Regarding `O=C(COc1ccccc1F)NCCC(O)c1ccoc1` (stereo not given), the INHIBITION amounted to -16.9%. Turning to `COc1cc(N2CC[C@@H]3OCCN(C)[C@H]3CC2)ncn1`, the INHIBITION stood at 39.4%. For `Cc1nc2n(n1)CC(Nc1cc(C(F)(F)F)nc3ncnn13)CC2` (stereo not given), the INHIBITION was found to be -29.2%. Consider `COc1cc(NC(=O)N(C)CC2CC2)ncn1`, for which the INHIBITION is on record as 1.84%.

On to `Cc1cc(CNc2cncc(C(=O)N(C)C)n2)c2[nH]c(C)c(C)c2c1`, for which the INHIBITION stood at 29.7%. The value for `O=C([C@H]1CCCO1)N1CCC2(CC1)Cc1ccccc1CNC2=O` was 7.7%; that for `CCC[C@H]1CN(CCS(C)(=O)=O)C[C@@H]1NC(=O)c1cc(CC)on1` was 50.1%; that for `CCN(CC)C(=O)N1CCOCC1c1c(C)nn(C)c1C` (stereo not given) was 10.7%.

`COC1CN(C(=O)Nc2ccccc2)CCC(=O)N(C)c2ccccc21` (stereo not given): the INHIBITION stood at 13.1%. As for `COC(=O)[C@@H]1CCCN1C(=O)c1cn(CCCc2ccccc2)nn1`, the INHIBITION worked out at 2.4%. With `CN(CCNC(=O)c1cccnc1)S(C)(=O)=O`, the INHIBITION was 30.9%. Consider `Nc1nc2c(c3c1C(=O)NC3=O)CCCC2`, for which the INHIBITION amounted to 70.7%.

`N#CCCN(C(=O)CN1CCCC1Cc1ccccc1)c1ccccc1` (stereo not given): the INHIBITION stood at 38.5%. With `O=C(NCCS(=O)(=O)N1CCN(c2ncccn2)CC1)C1CCCC1`, the INHIBITION is reported as -33.5%. Take `COc1ccc(C(=O)N2C[C@@H](C)[C@@](C)(O)C2)cc1N1CCOCC1`: the INHIBITION turned out to be -4.92%. As to `CN1CCOCC2(CCCN(C(=O)c3cnccn3)C2)C1` (stereo not given), the INHIBITION came to 18.3%.

Regarding `CCc1cnc(N)nc1NCCN1CCCCC1`, the INHIBITION was 5.14%. The value for `O=C1CCC2(CCN(Cc3nccs3)CC2)CN1CCCO` was -47.8%; that for `O=C(COC[C@@]12CCC[C@@H]1CN(C1CCC1)C2)N1CCCC1` was 27.6%.

In the case of `c1cc2c(cc1Cn1cc(C3CCCNC3)nn1)CCCO2` (stereo not given), the INHIBITION is reported as 16.7%. Turning to `CN(Cc1ccco1)[C@@H]1CN(C(=O)c2ccnnc2)C[C@@H]2CCCO[C@@H]21`, the INHIBITION was 18.5%. Consider `Cc1cnn(CC2CCN(CC(O)c3ccccc3F)CC2)c1` (stereo not given), for which the INHIBITION is given as -30.8%.

Take `COC(=O)c1cccn1C1CCN(C(=O)c2c(C)noc2C)CC1`: the INHIBITION came out at 36.1%. The figure for `c1cnc2c(c1)cc([C@H]1CCCO1)n2CCN1CCCC1` is 17.1%.

Regarding `COCCN1CC[C@]2(CN(C(=O)c3ccc[nH]3)C[C@H]2C)C1=O`, the INHIBITION amounted to 61.3%. The figure for `CC(=O)N1CCCC1c1cc(N2CCN(C3CCCC3)CC2)cc(C)n1` (stereo not given) is 34.5%; for `O=C(CSc1ccncc1)NC1CC(=O)N(CCc2ccccc2)C1` (stereo not given) it is -15.9%. As to `COc1ccccc1CC1CCCN(C(=O)c2n[nH]c3c2CCC3)C1` (stereo not given), the INHIBITION is 19%. The figure for `COc1cccc(N2CCN(CCC(=O)NC3CCCCC3)CC2)c1` is 64.6%; for `COCCO[C@H]1CCN(C(=O)c2cc(C)on2)[C@H]1Cc1ccccc1` it is 28.2%. The figure for `Cc1nc2n(n1)CC(NCC(=O)NCCC1=CCCCC1)CC2` (stereo not given) is 40.4%; for `Cc1ccc(N2CCC3(CN(Cc4ccncc4)CCC3(F)F)C2)nn1` (stereo not given) it is 89.1%; for `CO[C@@H]1CCN(C(=O)Cc2ccc(F)cc2)[C@@H]1Cc1cccnc1` it is 55.4%. For `COc1ccc(C2=CCN(C(=O)CN(C)Cc3ccoc3)CC2)cc1`, the INHIBITION is 53.5%. Regarding `CCCn1cc(-c2cc(-c3ccoc3)c(C#N)c(N)n2)c(C)n1`, the INHIBITION is reported as -24%. The figure for `CCN1C[C@H]2C3(CCN(S(C)(=O)=O)CC3)CC[C@@]2(C(=O)N(C)C)C1` is 44.8%; for `CCc1nc(CN(C)C2CCN(CCC(=O)N3CCCCC3)C2)no1` (stereo not given) it is 36.1%; for `CN(C)Cc1cnn(-c2ccccc2C(=O)N(C)Cc2ccccc2)c1` it is -52.6%. The value for `CN(Cc1ccncc1)C1COC2(CCN(Cc3cccs3)CC2)C1` (stereo not given) was 4.57%; that for `Cc1nn(C)c2cnn(CC(=O)NCc3ccc4c(c3)OCO4)c12` was 36.6%. Consider `CC(C)N1CCOCC2(CN(Cc3nccs3)CCO2)C1` (stereo not given), for which the INHIBITION is 10.3%.

As for `CCOc1cncc(N2CCCC2c2nnc3n2CCCCC3)n1` (stereo not given), the INHIBITION is listed as 24.2%. Regarding `O=C(NCc1ccco1)[C@H]1C[C@@H]2CCN(c3ncccn3)C[C@H]2O1`, the INHIBITION worked out at 9.51%. The value for `CCCC(=O)Nc1cccc([C@H]2C[C@@H](NC(C)=O)CCO2)c1` was 33.85%; that for `CNC(=O)c1c(C)cccc1NCc1noc(C2CC2)n1` was 74%; that for `Oc1ccc(N(CCc2ccccc2)CCn2cncn2)cc1` was 44%.

Take `CN(C)C(C(=O)N1CCN(CCn2cccc2)CC1)c1cccc(F)c1` (stereo not given): the INHIBITION is 44.7%. With `CCc1nc(C)ncc1C(=O)N1CC(=O)N(C)c2ccccc21`, the INHIBITION was found to be 28.7%. For `O=C(c1ncncc1Cl)N1CCN(c2ccc(Cl)cc2)CC1`, the INHIBITION turned out to be 44%. The figure for `CN(C)c1ccc(C(=O)N2CCN(Cc3cscn3)CC2)cn1` is -0.219%.

`CC(C)(C)c1nc(CN(CCO)Cc2cc(Br)ccc2F)no1`: the INHIBITION worked out at -38.2%. For `OCCN1CCC(c2csc(Nc3cnccn3)n2)CC1`, the INHIBITION is recorded as 0.825%. With `CCOc1c(F)cccc1C(=O)N(c1cccnc1)C(C)C`, the INHIBITION worked out at 55.1%.

Regarding `CCn1cnnc1C1CCN(C(=O)c2ccc3cc[nH]c3c2)CC1`, the INHIBITION is reported as 30.8%. Consider `CN1CC[C@H](N(C)Cc2ccccc2)C[C@H](O)C1`, for which the INHIBITION is on record as 18.4%. As to `Cc1nnsc1C(=O)NCc1nn(C2CCCC2)c2c1CCCC2`, the INHIBITION is 49.4%. The figure for `Cn1c(C2CCCN2C(=O)CN2CSCC2=O)nc2ccccc21` (stereo not given) is 59.3%; for `CCC(CO)N(Cc1ccsc1)Cc1c(C)nn(C)c1Cl` (stereo not given) it is 27.7%. Turning to `COc1ccccc1C1CCN(C(=O)CN2C(=O)OC(C)(C)C2=O)CC1`, the INHIBITION is -140%.

With `Cc1noc(C)c1CN1CC[C@H](OCC2CC2)[C@@H](Cc2ccccc2)C1`, the INHIBITION stood at 53.2%. `COCC1CN(Cc2ccncc2)Cc2nn(CC3CC3)cc21` (stereo not given): the INHIBITION is listed as 29.9%. The value for `COCc1nc2cc(NCc3ccncc3)ccc2o1` was 18.5%; that for `CN(Cc1ccncc1)C1COC2(CCN(Cc3ccco3)CC2)C1` (stereo not given) was 59%.

Consider `O=C(c1ncccn1)N1C[C@H]2CCC[C@@]2(COCC2CCOCC2)C1`, for which the INHIBITION is 0%. `Cc1ccoc1CNC(C)c1nnc2n1CCCC2` (stereo not given): the INHIBITION worked out at 34.1%. Consider `CCOC(=O)CNC(=O)NCc1cccn1Cc1ccccc1C`, for which the INHIBITION is on record as -21.3%. Consider `Cn1cc(Nc2cccc(C(=O)N(CC(N)=O)C3CCCC3)c2)cn1`, for which the INHIBITION was 82.2%. Take `Cc1cnc(N2Cc3cnn(Cc4ccc(F)cc4)c3C2)nc1N(C)C`: the INHIBITION came to 77.6%. For `CC(O)c1cn(Cc2ccc(Cl)cc2Cl)nn1` (stereo not given), the INHIBITION is 7.92%.

As to `COCc1noc(-c2cc(Cl)c3c(c2)OCCCO3)n1`, the INHIBITION is recorded as 19.8%.

For the compound `Cc1cc(C(=O)NCc2ccnc(OCC(F)(F)F)c2)no1`, the INHIBITION was -10.45%. The figure for `Cc1cc(C)n(C2CCCN(C(=O)CCOc3ccccc3F)C2)n1` (stereo not given) is -11.4%; for `O=c1c(=CS(=O)(=O)Nc2ccccc2)[nH]c(=O)n2cccc12` it is -63.5%. For the compound `CSc1sc(NC(=O)Cc2c(C)nc(C)[nH]c2=O)nc1C`, the INHIBITION came to 71.4%. In the case of `COc1cc(OC)cc(-c2noc(CC(N)c3ccccc3)n2)c1` (stereo not given), the INHIBITION is given as 36.3%.
